{
  "source": "PubChem BioAssay (EPA / NIEHS)",
  "note": "The source made the active and inactive calls. The calls were made as follows: active = hit-call score of the fitted dose curve at least 0.9, where 1 is the maximum; inactive = score below 0.9.",
  "data": [
    {"read-out": "Monokine induced gamma interferon (MIG), CXCL9 (gene 4283)", "experiment": "BSK_SAg_MIG: BioMAP Diversity Plus: SAg Assay for Monokine induced gamma interferon (MIG) Biomarker Activity (AID 2283092)", "conditions": "primary human HUVEC with PBMC; actives raise or lower the signal", "in_short": "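ELISA readout of MIG/CXCL9; primary human umbilical vein endothelial cells co-cultured with peripheral blood mononuclear cells; 24 h post-dose; gain/loss fit vs DMSO baseline.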", "values": [
      {"smiles": "CCOC(=O)C(C#N)=C(c1ccccc1)c1ccccc1", "outcome": "inactive"},
      {"smiles": "Clc1cc(Cl)c(-c2c(Cl)c(Cl)cc(Cl)c2Cl)cc1Cl", "outcome": "inactive"},
      {"smiles": "COc1ccc(OC)c(N=Nc2c(O)ccc3ccccc23)c1", "outcome": "inactive"},
      {"smiles": "IC(I)I", "outcome": "inactive"},
      {"smiles": "c1ccc(CCc2ccccc2)cc1", "AC50": "34.1 µM (active)"},
      {"smiles": "O=C1OC[C@H](Cc2cccc(O)c2)[C@H]1Cc1cccc(O)c1", "outcome": "inactive"},
      {"smiles": "O=CN1CCOCC1", "outcome": "inactive"},
      {"smiles": "CC=Cc1ccc(OCC)c(O)c1", "outcome": "inactive"},
      {"smiles": "C=C(C)[C@H]1CC=C(C)C(=O)C1", "outcome": "inactive"},
      {"smiles": "CC(=O)c1c(C)c([N+](=O)[O-])c(C(C)(C)C)c([N+](=O)[O-])c1C", "outcome": "inactive"},
      {"smiles": "C=CC(C)(O)CCC=C(C)C", "note": "(stereo not drawn)", "outcome": "inactive"},
      {"smiles": "CC1(C)C2=CCCC(C)(C)[C@]23CC[C@H]1C3", "outcome": "inactive"},
      {"smiles": "C[C@@H]1CCN(C(=O)[C@H](CCCN=C(N)N)NS(=O)(=O)c2cccc3c2NC[C@H](C)C3)[C@@H](C(=O)O)C1", "outcome": "inactive"},
      {"smiles": "COc1cc(Cl)c(OC)cc1N", "outcome": "inactive"},
      {"smiles": "CCCCCCC(CO)CCCC", "note": "(stereo not drawn)", "outcome": "inactive"},
      {"smiles": "CC(=O)Nc1ccc(C(=O)CCl)cc1", "AC50": "8.55 µM (active)"},
      {"smiles": "CCCCCC(C=O)=Cc1ccccc1", "outcome": "inactive"},
      {"smiles": "CS(=O)(=O)c1ccc(C2=C(c3ccccc3)C(=O)OC2)cc1", "outcome": "inactive"},
      {"smiles": "CN(C)C(=O)Nc1ccc(Oc2ccc(Cl)cc2)cc1", "outcome": "inactive"},
      {"smiles": "CC(C=O)Cc1ccc(C(C)(C)C)cc1", "note": "(stereo not drawn)", "outcome": "inactive"},
      {"smiles": "COc1ccc(CCN2CCC(Nc3nc4ccccc4n3Cc3ccc(F)cc3)CC2)cc1", "outcome": "inactive"},
      {"smiles": "CC(CN=Cc1ccccc1O)N=Cc1ccccc1O", "note": "(stereo not drawn)", "outcome": "inactive"},
      {"smiles": "CN(C)C(=S)SC(=S)N(C)C", "outcome": "inactive"},
      {"smiles": "CC1(C)CCC[C@]2(C)[C@H]3CCO[C@]3(C)CC[C@@H]12", "outcome": "inactive"},
      {"smiles": "O=C(Nc1ccc2c(O)c(N=Nc3ccc(N=Nc4ccc(S(=O)(=O)O)cc4)cc3)c(S(=O)(=O)O)cc2c1)c1ccccc1", "outcome": "inactive"},
      {"smiles": "O=C1OC2(c3ccccc31)c1ccc(O)c(Br)c1Oc1c2ccc(O)c1Br", "outcome": "inactive"},
      {"smiles": "CN(c1nccc(=O)[nH]1)C1CCN(c2nc3ccccc3n2Cc2ccc(F)cc2)CC1", "outcome": "inactive"},
      {"smiles": "CCC(C)c1cc([N+](=O)[O-])cc([N+](=O)[O-])c1OC(=O)OC(C)C", "note": "(stereo not drawn)", "AC50": "9.7 µM (active)"},
      {"smiles": "C1=CC2C3C=CC(C3)C2C1", "note": "(stereo not drawn)", "outcome": "inactive"},
      {"smiles": "CC(=O)C1(C)CC2=C(CCCC2(C)C)CC1C", "note": "(stereo not drawn)", "AC50": "33.9 µM (active)"},
      {"smiles": "CCCCN(CCCC)C(=O)N(CCCC)CCCC", "outcome": "inactive"},
      {"smiles": "CS(=O)(=O)OCCCCOS(C)(=O)=O", "outcome": "inactive"},
      {"smiles": "C=C(C)C(=O)OCCOCCOCCOC(=O)C(=C)C", "outcome": "inactive"}
    ]}
  ]
}
